Results reported in ChEMBL document CHEMBL3988442, “University of Dundee, Small-Polar-MMV Screening Library” (2021).
In all, about 53,000 compounds went through this assay and about 900 (1.7%) showed an effect of 50% or more. Only a selection was taken, and strong results are over-represented in it overall.

system: Mycobacterium tuberculosis; test: Cornell - Phenotypic assay to identify agents that inhibit growth of Mycobacterium tuberculosis; format: functional; set-up: scale not given: direction of the effect not stated beside the values; details: 10 mM as filed; unlikely as a test dose

| Structure (SMILES) | Percent Effect |
| --- | --- |
| COc1cccc(CNC(=O)CN2CCCC(Cn3cncn3)C2)c1 (stereo not given) | -43.6% |
| Oc1ccc(Cl)cc1CNCc1ccccc1Cl | 26.21% |
| Cc1cccc(OC2CCN(c3ccc(C#N)cn3)CC2)n1 | 4.434% |
| CN(C1CCCCC1)S(=O)(=O)N1CCN(Cc2ccco2)CC1 | 2.513% |
| CCCc1nnc(N2CCN(c3ccccc3F)CC2)o1 | -12.77% |
| COc1cccc(C(=O)Nc2n[nH]c(C3CCCO3)n2)c1 (stereo not given) | 12.47% |
| CNC(=O)Cn1ccc2ccc(NC(=O)C(C)C)cc21 | 6.028% |
| Br.COc1ccc(OCCc2cc(C3CCN(CC(C)C)C3)n[nH]2)cc1 (stereo not given) | 44.88% |
| CN1CCN(c2ncccc2N)CC1 | -43.88% |
| CN(Cc1cccnc1)c1nc(-c2ccccn2)nc2c1CCNCC2 | 31.77% |
| CCC(O)Cn1nc(-c2ccc(C(=O)O)cc2)cc1-c1ccc(F)cc1 (stereo not given) | 43.49% |
| O=C(c1cnccn1)N1CC(S(=O)(=O)c2ccc(Cl)cc2)C1 | 17.17% |
| CCc1nc2ccccc2c(=O)n1CC1(O)CCN(CC(=O)OC)CC1 | 13.86% |
| COc1cccc(N2CCN(Cc3ccc4ccn(C)c4c3)CC2=O)c1 | 57.23% |
| CC(C(=O)Nc1ccccc1Sc1ccccc1)S(C)(=O)=O (stereo not given) | 13.38% |
| Cc1ccc(Oc2c(F)cccc2OC[C@@H](N)CC(C)C)cc1 | 106.4% |
| CCNC(=O)NC(=O)CNC(C)(C)c1ccc2c(c1)OCCO2 | 27.43% |
| CCC(O)CNc1ccc(-c2nc(CC(C)C)no2)cn1 (stereo not given) | 50.96% |
| Cc1nnc(N2CCCC3(CN(Cc4nccn4C)CCO3)C2)o1 (stereo not given) | -3.973% |
| CCCC(C)(O)c1cc(C(N)=O)no1 (stereo not given) | 45.9% |
| Cc1cc(NC(=O)NCC(C)N2CCc3ccccc32)no1 (stereo not given) | 26.44% |
| O=C(c1cc(-n2cnnn2)ccc1Cl)N1CCCCCC1 | 22.48% |

| Structure (SMILES) | Percent Effect |
| --- | --- |
| COCCn1ccc2cc(C(=O)NC3CCOC(C)(C)C3)ccc21 (stereo not given) | 51.29% |
| Cc1cc(C2CCCN2CCCc2nc3ccccc3o2)on1 (stereo not given) | 56.86% |
| COc1ccc(NC2CCCN(Cc3cnc(N(C)C)s3)C2)cc1OC (stereo not given) | 55.76% |
| COc1ccc(N(C(=O)c2cnc(C)cn2)C(C)C)cc1F | -10.07% |
| CC(C)c1nc(S(=O)(=O)Nc2ccnn2C2CCCC2)c[nH]1 | 106.1% |
| O=C(c1ccncc1)N1CCCC(C2=Nc3ccccc3S(=O)(=O)N2)C1 (stereo not given) | 43.45% |
| Cc1cc(N2CCCC2Cn2nc(C)cc2C)n2ncnc2n1 (stereo not given) | -13.82% |
| CC(C)NC(=O)Nc1ccc2c(c1)ncn2CC(=O)NCCN(C)C | -20.24% |
| NC(=O)N1CCC(C(=O)NC2CCc3nccn3C2)CC1 (stereo not given) | -11.45% |
| O=C(COc1ccc(-c2ccccc2)nc1)NCC1CC1 | 18.89% |
| COc1ccc(-c2nc(CCNCc3ccncc3)co2)cc1 | 44.79% |
| COC[C@@]12CCO[C@@H]1CCN(C(=O)Cc1ccccc1C)C2 | 7.914% |
| Cn1ccnc1-c1ccc(NCCC2COc3ccccc3O2)nn1 (stereo not given) | 46.99% |
| COc1ccc(-n2cc(CCO)cn2)cc1C(N)=O | -5.342% |
| Cn1ccc(C2CCCCCN2C(=O)c2cccnc2)n1 (stereo not given) | -55.79% |
| Nc1ncc2c(n1)CN(C1CCCC1)C2=O | 100.2% |
| CC(=O)N1CCC2(CCN(Cc3ccc(Cl)c(C(F)(F)F)c3)CC2)C1 | 43.5% |
| Cc1cc(C(=O)NC2CCN(CC(N)=O)CC2)nn1C(C)(C)C | 11.5% |
| O=C(Nc1ccnn1C1CCCC1)c1ccc(NC2CC2)nc1 | 16.19% |
| Cc1cnc(C(=O)N2CCCC3(CCN(c4cnn(C)c4)C3=O)C2)cn1 (stereo not given) | -8.899% |
| COc1ccc(C2CN(c3cc(C)ncn3)CCN2C(C)=O)cc1 (stereo not given) | -53.77% |
| CC(Nc1ncnc2c1CCNC2)c1ccc(C(C)(C)C)cc1 (stereo not given) | 24.62% |

| Structure (SMILES) | Percent Effect |
| --- | --- |
| CNC(=O)[C@H]1C[C@@H]2CN(C(=O)c3ccc(C)o3)C[C@@H]2N1S(C)(=O)=O | 18.79% |
| CCn1nccc1C(=O)Nc1nc(C)c(C(C)=O)s1 | 37.96% |
| CNC(=O)c1coc(-c2csc(C)n2)c1 | 11.85% |
| CN(C)C[C@@H]1C[C@@H]2CN(C(=O)Cc3cccs3)CC[C@@H]2N1C | -13.85% |
| O=C(N1CCCC1)N1C[C@@H](OCc2cccnc2)[C@H]2OCCC[C@H]21.O=C(O)C(F)(F)F | 12.95% |
| Cc1nc(C)n(CC2CCCN(Cc3ccc4c(c3)OCCO4)C2)n1 (stereo not given) | 7.597% |
| O=C(c1ccc[nH]1)N(Cc1ccc(O)cc1)CC1CC1 | 43.3% |
| Cn1ncc2c1NC(=O)CC2c1ccc(Cl)cc1Cl (stereo not given) | 59.83% |
| COCc1cc(CNCc2c(C)n(CC(C)C)c3ccccc23)n[nH]1 | 48.01% |
| Cc1ccc(CN2CCCC(c3cnccn3)C2)s1 (stereo not given) | 14.09% |
| CNc1oc(-c2ccc(OC)c(S(=O)(=O)N3CCCC3)c2)nc1C#N | 17.45% |
| CCC1CN(CCCO)c2ccccc2O1 (stereo not given) | 66.97% |
| COc1ccc(C2CC(=O)Nc3nc(N4CCOCC4)sc32)c(OC)c1 (stereo not given) | 45.08% |
| Cc1csc(C(C)(C)NCCOc2ccc(CC#N)cc2)n1 | -14.48% |
| Cc1cc(C)nc(C2CCN(C(=O)c3cncnc3C)C2)n1 (stereo not given) | -38.99% |
| N[C@H]1CC[C@@H](n2cc(C(=O)N[C@H]3CCCc4ccccc43)nn2)CC1 | 52.81% |
| CN(CCCc1cnn(C)c1)Cc1cc2n(n1)CCCN(C)C2 | 2.304% |
| O=C1NCC2(CCCN(C(=O)CCn3cnc4ccccc43)CC2)O1 (stereo not given) | -0.9742% |
| COc1cc(CC2CC(C(N)=O)=NO2)cc2c1OCO2 (stereo not given) | 13.11% |
| CC(=O)N1CCC(c2ncc(C(=O)Nc3ccc(F)cc3)c(C)n2)CC1 | 4.765% |
| CC(C)(C)C(=O)NS(=O)(=O)c1ccc(F)cc1C(F)(F)F | 31.3% |
